Source: PubChem BioAssay (NCI)
About 83,000 compounds went through this panel and 20% of them were active in at least one assay; those are over-represented in the sample as a whole.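 Single-concentration screen, 48 h exposure, 96-well plates. Endpoint: percent growth. Below 10 = active.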 The source made the active and inactive calls.

Legend:
Test in all cases: NCI-60 one-dose screen, 48 h (100 = growth as untreated, 0 = no growth, -100 = all killed)
Conditions in all cases: 10 µM unless noted
[1] = tested on: NCI-H23 lung
[2] = tested on: NCI-H226 lung
[3] = tested on: NCI-H322M lung
[4] = tested on: HOP-62 NSCLC
[5] = tested on: NCI-H460 lung
[6] = tested on: HOP-92 NSCLC
[7] = tested on: NCI-H522 lung
[8] = tested on: A549/ATCC NSCLC
[9] = tested on: 786-0 renal
[10] = tested on: COLO 205 colon
[11] = tested on: DU-145 prostate
[12] = tested on: K-562 leukemia
[13] = tested on: MALME-3M melanoma
[14] = tested on: MDA-MB-231 breast
[15] = tested on: RXF 393 renal
[16] = tested on: SF-268 CNS
[17] = tested on: SF-295 CNS
[18] = tested on: SF-539 CNS
[19] = tested on: UACC-257 melanoma
[20] = tested on: M14 melanoma

Measured: growth

O=C1Nc2ccc(Cl)cc2/C1=C/c1ccc[nH]1
inactive: [1] 66.3% | [2] 97.4% | [3] 69.4% | [4] 95.8% | [5] 82.3% | [6] 133% | [7] 71.4% | [8] 90.3% | [9] 108% | [10] 126% | [11] 83.6% | [12] 100% | [13] 99.1% | [14] 40.7% | [15] 74% | [16] 96.4% | [17] 109% | [18] 88.6% | [19] 118% | [20] 78.4%

CC1(C)CC[C@]23CC[C@]4(C)[C@H](CC[C@@H]5[C@@]6(C)CCNCC(C)(C)[C@@H]6CC[C@]54C)[C@H]2[C@H]1OC3
active: [10] -21%
inactive: [1] 95.6% | [2] 96.7% | [3] 99.8% | [4] 97% | [5] 23.7% | [6] 98.9% | [7] 90.1% | [8] 79.3% | [9] 101% | [11] 98.5% | [12] 16.9% | [13] 104% | [14] 96.6% | [15] 101% | [16] 111% | [17] 108% | [18] 99.5% | [19] 92.5% | [20] 92.8%

NCCCNc1nc2ccccc2c2c(=O)c3cc(Cl)ccc3sc12
inactive: [1] 45.7% | [2] 93.1% | [3] 39.5% | [15] 47.1% | [16] 37.7% | [18] 55.7% | [19] 74.9%
active: [4] -82.9% | [5] -83.8% | [6] -7.36% | [7] -83.6% | [8] -18.4% | [9] 2.76% | [10] -83.6% | [11] -76.9% | [12] -70.1% | [13] -38.3% | [14] -82.9% | [17] 4.81% | [20] -48.2%

C#CCOc1cccc(Nc2ncnc3c2ncn3C2CCN(C(=O)CCl)C2)c1 (stereo not given)
inactive: [3] 87.2% | [5] 24.7% | [8] 54.6% | [17] 53.4% | [19] 13.1%
active: [1] -23.1% | [2] 1.03% | [4] 1.84% | [6] -84.5% | [7] -61.3% | [9] -72.4% | [10] -72.5% | [11] -95.4% | [12] 0.116% | [13] -84% | [14] -61.2% | [15] -79.4% | [16] -31.6% | [18] -68.5% | [20] -48.6%

COc1ccc(C(=O)C/C(=C\c2ccc(O)c(OC)c2)C(=O)NN)cc1
inactive: [1] 68.9% | [2] 91.7% | [3] 82% | [4] 67.4% | [5] 43.6% | [6] 69.5% | [7] 52.1% | [8] 80% | [9] 112% | [10] 106% | [11] 101% | [12] 47.2% | [13] 93.4% | [14] 65.4% | [15] 107% | [16] 92.4% | [17] 102% | [18] 80.8% | [19] 81.5% | [20] 91.5%

COc1cc2c(cc1OCCCN1CCN(C(=S)SCCC(C#N)(c3ccccc3)c3ccccc3)CC1)N=C[C@@H]1CCCN1C2=O
active: [1] -46.7% | [2] -55.8% | [3] -62.2% | [4] 1.76% | [5] -80.3% | [6] -71% | [7] -48.3% | [8] -3.55% | [9] -94.9% | [10] -69.5% | [11] -100% | [12] -5.69% | [13] -89.3% | [14] -31.1% | [15] -92.9% | [16] -72.5% | [17] -14.2% | [18] -94.7% | [19] -45.5% | [20] -76.6%

CN(C)CCCn1c2c(c3cnccc3c1=O)C(=O)c1ccccc1-2
active: [1] -10.7% | [2] -13.8% | [3] -7.53% | [4] -1.96% | [5] -27.2% | [6] -9.59% | [7] -28.2% | [9] -4.55% | [10] -25% | [11] -16.9% | [12] 3.18% | [13] -45.7% | [14] 0.187% | [15] -28.4% | [16] -3.3% | [17] 6.47% | [18] -6.26% | [19] -26.8% | [20] -47.9%
inactive: [8] 11.3%

COc1ccc(N=C2NN=C(c3c[nH]c4ccccc34)CS2)cc1OC
inactive: [1] 67.7% | [2] 80.6% | [3] 70% | [4] 50.5% | [5] 26.9% | [6] 19.6% | [8] 55% | [9] 54.8% | [10] 57.9% | [11] 65.9% | [12] 36.6% | [13] 69.3% | [14] 55.4% | [15] 68.6% | [16] 56.2% | [18] 51.8% | [19] 77.4% | [20] 34%
active: [7] -34.1% | [17] -31.9%

Fc1ccc(/C=C/[C@@H]2C[C@@H](F)CCO2)cc1
inactive: [1] 104% | [2] 101% | [3] 82.1% | [4] 105% | [5] 99.7% | [6] 73.6% | [7] 91% | [8] 106% | [9] 94.4% | [10] 102% | [11] 113% | [12] 64.2% | [13] 99.7% | [14] 98.2% | [15] 96.4% | [16] 104% | [17] 94.8% | [18] 103% | [19] 93.9% | [20] 85.5%

O=C(O)CC(C(=O)O)/C(=C\c1ccccc1)c1ccccc1 (stereo not given)
inactive: [1] 105% | [2] 86.4% | [3] 116% | [4] 89.3% | [5] 106% | [6] 93.3% | [7] 128% | [8] 99.5% | [9] 114% | [10] 99.5% | [11] 139% | [12] 103% | [13] 117% | [14] 121% | [15] 104% | [16] 113% | [17] 115% | [18] 122% | [19] 100% | [20] 121%

Clc1cccc(C2Cc3cnccc3-c3[nH]c4ccncc4c32)c1 (stereo not given)
inactive: [1] 35% | [2] 52.1% | [3] 73.2% | [4] 67.3% | [5] 19.1% | [6] 39.1% | [7] 51.9% | [8] 42.9% | [9] 59.7% | [10] 23.4% | [11] 69.6% | [12] 23.6% | [13] 52.2% | [14] 44.8% | [15] 69.1% | [16] 57.7% | [17] 28.6% | [18] 65.5% | [19] 29.9% | [20] 58.4%

O=c1oc2c(cc1-c1ccccc1)c[n+]([O-])c1ccccc21
inactive: [1] 101% | [2] 93.5% | [3] 104% | [4] 99.2% | [5] 98% | [6] 86.4% | [7] 98.9% | [8] 98% | [9] 90.3% | [10] 102% | [11] 103% | [12] 92.6% | [13] 97.7% | [14] 91.8% | [15] 94.6% | [16] 107% | [17] 101% | [18] 101% | [19] 100% | [20] 103%

O=S(=O)(N=C1C(Cl)=C(Cl)C(=NS(=O)(=O)c2ccccc2)C(Cl)=C1Cl)c1ccccc1
inactive: [1] 73.3% | [2] 97.5% | [3] 97.4% | [4] 91.5% | [5] 39.1% | [6] 134% | [7] 39.3% | [8] 74.4% | [9] 118% | [10] 98.4% | [11] 20.5% | [12] 65.6% | [13] 113% | [14] 98.8% | [15] 64.7% | [16] 87.1% | [17] 64.2% | [18] 109% | [19] 68.9% | [20] 94.1%

CC(=O)c1ccc(-n2cc(CN3CCN(c4cc5c(cc4F)c(=O)c(C(=O)O)cn5C4CC4)CC3)nn2)cc1
inactive: [1] 83.5% | [2] 69.6% | [3] 89.2% | [4] 78.7% | [5] 91.2% | [6] 79.9% | [7] 89.2% | [8] 89.8% | [9] 87.9% | [10] 110% | [11] 104% | [12] 101% | [13] 94.9% | [14] 97.1% | [15] 72% | [16] 85.3% | [17] 95.9% | [18] 92.6% | [19] 96.7% | [20] 90.1%
